Data: ChEMBL document CHEMBL3433997, “St. Jude Leishmania screening dataset” (2016)

Experiments:
Type in all cases: functional
[1] = molecular target: Solute carrier family 2, facilitated glucose transporter member 1 (Homo sapiens) (UniProt P11166); test: ST_JUDE_LEISH: Cytotoxicity at 2uM final concentration against transgenic Leishmania Mexicana promastigotes LmGLUT1 that are glucose transport deficient and complemented with the human glucose transporter GLUT1. Activity is measured by DNA content using SYBR green in vitro
Chain of Solute carrier family 2, facilitated glucose transporter member 1 (Homo sapiens) (P11166 whole entry): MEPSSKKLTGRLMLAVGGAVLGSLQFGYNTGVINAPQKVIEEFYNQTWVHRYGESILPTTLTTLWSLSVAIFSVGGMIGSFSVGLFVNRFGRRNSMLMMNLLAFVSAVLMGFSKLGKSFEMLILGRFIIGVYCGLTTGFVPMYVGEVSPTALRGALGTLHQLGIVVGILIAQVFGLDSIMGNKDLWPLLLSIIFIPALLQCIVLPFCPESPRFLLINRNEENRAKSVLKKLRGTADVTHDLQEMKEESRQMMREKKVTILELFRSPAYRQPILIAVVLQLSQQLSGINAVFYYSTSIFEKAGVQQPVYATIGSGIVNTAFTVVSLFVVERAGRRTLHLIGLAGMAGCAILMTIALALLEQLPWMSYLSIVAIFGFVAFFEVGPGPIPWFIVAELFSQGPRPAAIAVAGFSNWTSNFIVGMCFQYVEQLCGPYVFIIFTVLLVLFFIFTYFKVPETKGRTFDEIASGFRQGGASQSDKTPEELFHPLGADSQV

[2] = molecular target: Hexose transporter 1 (Plasmodium falciparum) (UniProt O97467); test: ST_JUDE_LEISH: Cytotoxicity at 2uM final concentration against transgenic Leishmania Mexicana promastigotes LmPfHT that are glucose transport deficient and complemented with the Plasmodium falciparum hexose transporter. Activity is measured by DNA content using SYBR green in vitro
[3] = molecular target: Glucose transporter (Leishmania mexicana) (UniProt O61059); test: ST_JUDE_LEISH: Cytotoxicity at 2uM final concentration against transgenic Leishmania Mexicana promastigotes LmGT2 that are glucose transport deficient and complemented with the L. Mexicana glucose transporter 2. Activity is measured by DNA content using SYBR green in vitro

Structure (SMILES)	inhibition [1] [%]	inhibition [2] [%]	inhibition [3] [%]
O=C(Nc1ccc(Cn2nc(Cl)c(N3CCNCC3)cc2=O)cc1)Nc1ccc(-c2ccccc2)cc1	14	9.91	11.4
CCCC(C)Nc1nc(C)cc(N[C@@H](CC(C)C)C(=O)NCCOc2ccccc2)n1 (stereo partly drawn)	21.4	17	16.7
Cn1cc(-c2ccccc2C(=O)O)c(=O)c2cc(Cl)ccc21	2.25	1.87	2.49
COc1ccc(CN(C)CCCCc2ccc(NC(=O)COc3cccc4sc5ccccc5c(=O)c34)cc2)cc1OC	1.62	-3.06	0.59
COc1ccc(Cc2c(N)nc3nc(N)nc(N)c3c2C)cc1	1.48	3.73	3.1
Cc1c(C(=O)NCc2ccncc2)sc2nc(-c3cccc([N+](=O)[O-])c3)cn12	0.53	-1.39	-3.15
COc1ccc2ccccc2c1CCCCN1CCN(CC(c2ccc(F)cc2)N2CCC2)CC1 (stereo not drawn)	4.25	3.64	3.18
Cc1nc(-c2ccc(-c3ccc(C(=O)Nc4ccc(I)c(OCCN5CCCC5)c4)cc3)c(C)c2)no1	3.85	3.48	1.38
CC(=O)c1ccc(NC(=O)NNC(=O)c2ccc(CCN3CCC(c4nc(COCC(F)(F)F)c(-c5ccc(F)cc5)o4)CC3)cc2)cc1	0.31	0.69	-1.37
O=C(/C=C/c1ccc(Br)cc1)NCCCCCN1CCC(c2c[nH]c3ccccc23)CC1	25.2	17.3	12.7
Cc1ccc2nc(N(CCCn3ccnc3)C(=O)C=Cc3cccs3)sc2c1	0.75	1.84	-2.73
Cc1cccc(NC(=O)Nc2cccc(-c3ccc(-c4nc5cc(C(F)(F)F)ccc5[nH]4)cc3)c2)c1	5.86	2.01	1.66
CCCNCc1c(O)ccc2c(CNCCC)c(O)ccc12	0.17	-0.89	0.49
Cc1ccc(C(C#N)c2ccc3c(C(F)(F)F)cc(C(F)(F)F)nc3n2)cc1 (stereo not drawn)	1.88	2.44	4.34
COc1ccc(-c2csc3ncnc(Cl)c23)cc1	5.44	5.72	4.99
COCCn1c(-c2nc(-c3ccc(F)cc3)cnc2N)nc2ccccc21	0.54	-2.08	-0.94
CCN(CC)S(=O)(=O)c1ccc(C=CC(=O)Nc2cc(Cl)ccc2N2CCOCC2)cc1	6.36	4.63	5.02
Cc1cccc(C)c1CNc1ccnc2cc(C#N)ccc12	3.83	3.15	2.98

Structure (SMILES)	inhibition [1] [%]	inhibition [2] [%]	inhibition [3] [%]
O=C(NCCc1ccccc1)N(Cc1ccc(-c2cccc(CN3CCNCC3)c2)cc1)C1CCN(Cc2ccccc2)CC1	1.57	1.61	0.74
O=C(Nc1ccc(-c2csc(-c3nc4ccccc4[nH]3)c2)cc1)Nc1ccsc1	1.71	0.76	0.44
Nc1ncc(-c2ccc3nccc(-c4ccncc4)c3c2)cc1S(=O)(=O)N1CCOCC1	5.11	3.05	1.27
CC(Oc1c(C2CCN(CCCCNC(=O)c3ccc(-c4ccc(Cl)cc4)cc3)CC2)ccc2c1CCCC2)C(N)=O (stereo not drawn)	-0.63	-0.36	-0.27
COc1c(CNCCCCCCNCc2cc(Cl)c3ccccc3c2OC)cc(Cl)c2ccccc12	1.94	7.04	-0.2
CNC(=O)c1ccc(/C=C/C(=O)N2CCc3ccc(-c4ccccc4)cc3C2c2cccc(C(F)(F)F)c2)cc1 (stereo not drawn)	2.29	-0.01	0.99
c1cc(Nc2nc(-c3ccc(-c4csc(Nc5ccncc5)n4)cc3)cs2)ccn1	-1.93	-1.56	-1.05
CCC(C)NS(=O)(=O)c1ccc2nc(Nc3cccc(SC)c3)n(C(C)C(C)C)c2c1 (stereo not drawn)	3.91	4.3	3.8
CCCCC(=O)Nc1cc(=O)[nH]c2nc(-c3ccc(Cl)cc3)nn12	-1.02	3.54	-0.39
CN(C(=O)/C=C/c1ccccc1F)C1CCN(CCCCCNC(=O)/C=C/c2ccc(Cl)c(Cl)c2)CC1	5.19	4.23	5.34
COc1ccc(OC)c(NC(=O)c2c(-c3c(F)cccc3Cl)noc2C)c1	5.12	3.64	2.52
CN1CCC=C(C(=O)NCC(C)(C)c2nc(-c3ccc(Cl)c(O)c3)c(-c3ccncc3)[nH]2)C1	6.76	9.88	7.7
Fc1ccc2[nH]c(-c3cccc(-c4ccc(CN5CCN(c6ccncc6)CC5)cc4)c3)nc2c1	0.76	1.36	0.8
COc1ccc2nccc(N/N=C/c3ccccc3[N+](=O)[O-])c2c1	2.92	4.3	0.03
COc1ccc2nccc([C@@H](O)CN3CCC(NCc4nc5cc(F)cc(F)c5[nH]4)CC3)c2c1	3.31	4.04	-0.63
COc1ccc(CNCc2ccccc2)cc1-c1ccc(S(=O)(=O)NCCN2CCCC2)cc1	2.89	1.76	-2.76
Cc1noc(-c2cccs2)c1C(=O)NC(C)c1cccc2ccccc12 (stereo not drawn)	-0.34	0.45	0.18
CCNc1cc(C(=O)N[C@@H](Cc2ccccc2)[C@H](O)CNCc2cccc(-n3ccnc3)c2)cc(N2CCCC2=O)c1	-1.37	-0.52	1.12
